Holding throughout (set-up): scale not given: direction of the effect not stated beside the values
Assay [1] concerns the target Protein translocase subunit SecA (Escherichia coli (strain K12)) (UniProt P10408). In words: Assay to Identify E. coli SecA ATPase Inhibitors. Conditions: 30 µM. It counts as functional.
Assay [2] concerns the target T1, Ubiquitin-activating enzyme e1, putative (Leishmania donovani (strain BPK282A1)) (UniProt E9BSI1).
T1 sequence (whole entry): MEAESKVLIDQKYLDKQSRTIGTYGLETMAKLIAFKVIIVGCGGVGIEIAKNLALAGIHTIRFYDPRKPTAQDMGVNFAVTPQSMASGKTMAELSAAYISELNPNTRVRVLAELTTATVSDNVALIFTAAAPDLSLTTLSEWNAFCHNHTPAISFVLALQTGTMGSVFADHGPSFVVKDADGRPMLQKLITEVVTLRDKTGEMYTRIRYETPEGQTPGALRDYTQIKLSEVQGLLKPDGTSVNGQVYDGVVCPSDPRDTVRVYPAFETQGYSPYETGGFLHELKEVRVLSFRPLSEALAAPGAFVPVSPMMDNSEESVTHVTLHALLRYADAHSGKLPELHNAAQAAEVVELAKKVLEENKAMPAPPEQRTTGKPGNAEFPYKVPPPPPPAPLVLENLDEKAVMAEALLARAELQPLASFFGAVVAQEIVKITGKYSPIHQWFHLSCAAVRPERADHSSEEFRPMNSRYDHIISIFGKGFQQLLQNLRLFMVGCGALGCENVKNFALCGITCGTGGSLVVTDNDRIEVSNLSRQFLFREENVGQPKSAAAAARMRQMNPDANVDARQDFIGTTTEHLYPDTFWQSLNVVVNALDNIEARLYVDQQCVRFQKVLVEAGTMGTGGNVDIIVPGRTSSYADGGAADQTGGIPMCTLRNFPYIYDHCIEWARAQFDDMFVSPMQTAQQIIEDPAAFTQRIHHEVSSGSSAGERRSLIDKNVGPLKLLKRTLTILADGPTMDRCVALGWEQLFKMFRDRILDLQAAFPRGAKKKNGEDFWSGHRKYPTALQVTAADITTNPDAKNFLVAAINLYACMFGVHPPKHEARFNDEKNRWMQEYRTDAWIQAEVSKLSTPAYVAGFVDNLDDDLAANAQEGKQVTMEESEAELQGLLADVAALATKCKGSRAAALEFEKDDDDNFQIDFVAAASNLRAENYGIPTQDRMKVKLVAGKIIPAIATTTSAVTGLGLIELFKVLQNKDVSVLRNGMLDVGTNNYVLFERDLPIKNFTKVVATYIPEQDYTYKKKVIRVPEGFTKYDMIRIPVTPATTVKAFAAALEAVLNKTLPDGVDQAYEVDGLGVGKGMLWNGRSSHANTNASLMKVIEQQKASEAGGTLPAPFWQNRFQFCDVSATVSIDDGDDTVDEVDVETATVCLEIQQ
In words: Leishmania donovani Ubiquitin Activating Enzyme (LdE1). Type of assay: functional. The conditions noted are these: 30 µM.

Assay [3] addresses AMP-activated protein kinase, AMPK (Homo sapiens) (UniProt P54646+O43741+P54619+Q9UGJ0+Q9Y478+Q13131+Q9UGI9). In words: AMP-dependent Kinase enzyme assay. An in vitro enzyme assay that detects ADP turnover that is directly proportional to AMPK activity. This uses naive AMPK that is activated during the assay with MK-8722. Type of assay: functional. Conditions: 30 µM.
The target of assay [4] is Sialic acid-binding Ig-like lectin 9 (Homo sapiens) (UniProt Q9Y336). In words: Hs-Siglec9 ALPHAscreen SOP 20170721. The conditions noted are these: 10 µM.
Sialic acid-binding Ig-like lectin 9 (Homo sapiens), sequence (Q9Y336 whole entry): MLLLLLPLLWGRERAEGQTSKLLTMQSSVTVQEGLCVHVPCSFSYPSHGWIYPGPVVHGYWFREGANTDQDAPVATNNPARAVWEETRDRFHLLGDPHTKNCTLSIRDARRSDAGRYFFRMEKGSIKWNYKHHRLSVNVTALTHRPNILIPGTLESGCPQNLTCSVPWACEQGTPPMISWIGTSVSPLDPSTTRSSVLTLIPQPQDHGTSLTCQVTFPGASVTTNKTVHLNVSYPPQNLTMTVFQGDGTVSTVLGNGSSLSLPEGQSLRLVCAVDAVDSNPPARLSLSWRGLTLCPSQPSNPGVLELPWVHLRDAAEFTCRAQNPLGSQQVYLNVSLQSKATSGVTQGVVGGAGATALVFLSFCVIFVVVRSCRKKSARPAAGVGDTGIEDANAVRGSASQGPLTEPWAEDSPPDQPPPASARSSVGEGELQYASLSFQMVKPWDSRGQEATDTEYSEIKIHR
The next assay deals with Trypanosoma cruzi. In words: Trypanosoma cruzi phosphomannomutase and mannose-1-phosphate guanylyltransferase assay. It counts as functional. The conditions noted are these: 10 µM.
Assay [5] concerns the target T2, Arginase-2, mitochondrial (Homo sapiens) (UniProt P78540).
T2 sequence (whole entry): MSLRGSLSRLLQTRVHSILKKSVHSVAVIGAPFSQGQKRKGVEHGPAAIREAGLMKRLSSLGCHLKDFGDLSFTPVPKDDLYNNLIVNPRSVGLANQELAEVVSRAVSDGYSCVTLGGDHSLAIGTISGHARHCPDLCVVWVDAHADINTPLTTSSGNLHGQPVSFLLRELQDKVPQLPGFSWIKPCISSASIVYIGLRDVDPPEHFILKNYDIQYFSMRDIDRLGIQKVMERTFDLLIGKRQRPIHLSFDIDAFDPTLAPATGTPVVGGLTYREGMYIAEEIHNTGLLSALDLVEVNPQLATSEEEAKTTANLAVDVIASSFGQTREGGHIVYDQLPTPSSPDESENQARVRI
In words: in vitro enzyme assay to detect the production of urea directly proportional to the activity of Arginase II. Also: in the data most compounds retested in dose-response had high values. Type of assay: functional. The conditions noted are these: 33.3 µM.

The target in assay [6] is T3, Proteasome subunit beta (Trypanosoma cruzi) (UniProt O96673).
T3 sequence (whole entry): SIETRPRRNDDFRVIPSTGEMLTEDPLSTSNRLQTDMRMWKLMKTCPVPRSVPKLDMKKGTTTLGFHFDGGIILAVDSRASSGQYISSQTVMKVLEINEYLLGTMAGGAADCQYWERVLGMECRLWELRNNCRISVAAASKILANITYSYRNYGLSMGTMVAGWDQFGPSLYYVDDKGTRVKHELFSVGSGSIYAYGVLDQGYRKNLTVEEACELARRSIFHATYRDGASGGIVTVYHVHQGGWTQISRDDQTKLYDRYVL
In words: Trypanosoma cruzi proteasome chymotrypsin-like activity (TcProtChymo) assay. Also: in the data most compounds retested in dose-response had high values. Conditions: 9.37 µM. It counts as functional.

The species entered for the next assay is Homo sapiens. In words: To identify inhibition of the IFN signalling (Jak-Stat) pathway via expression of an eGFP reporter gene under the control of an IFN-stimulated response element (ISRE) containing MxA promoter. Type of assay: functional. The conditions noted are these: 30 µM. A general note: A reporter such as luciferase makes a cellular process visible.

The target of assay [7] is T4, Tyrosyl-tRNA synthetase, putative (Trypanosoma cruzi (strain CL Brener)) (UniProt Q4DSP6).
T4 sequence (whole entry): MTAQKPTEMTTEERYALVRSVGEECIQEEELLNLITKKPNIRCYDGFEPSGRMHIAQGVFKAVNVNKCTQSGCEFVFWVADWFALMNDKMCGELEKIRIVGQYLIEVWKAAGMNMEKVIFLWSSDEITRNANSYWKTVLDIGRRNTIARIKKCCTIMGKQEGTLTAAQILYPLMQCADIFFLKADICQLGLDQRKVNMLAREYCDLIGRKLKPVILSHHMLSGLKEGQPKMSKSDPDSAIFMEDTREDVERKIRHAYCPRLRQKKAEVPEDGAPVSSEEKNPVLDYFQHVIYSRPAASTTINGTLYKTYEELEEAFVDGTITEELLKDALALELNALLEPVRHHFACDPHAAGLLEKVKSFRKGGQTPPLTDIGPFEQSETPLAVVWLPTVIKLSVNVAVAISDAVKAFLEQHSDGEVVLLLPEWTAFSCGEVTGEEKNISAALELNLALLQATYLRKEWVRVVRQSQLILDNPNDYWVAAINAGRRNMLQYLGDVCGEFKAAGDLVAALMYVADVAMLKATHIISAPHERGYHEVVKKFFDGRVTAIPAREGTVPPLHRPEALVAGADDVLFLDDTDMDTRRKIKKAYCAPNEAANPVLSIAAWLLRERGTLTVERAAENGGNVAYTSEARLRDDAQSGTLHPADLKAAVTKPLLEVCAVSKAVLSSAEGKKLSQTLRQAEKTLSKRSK
In words: Trypanosoma cruzi tyrosyl tRNA synthetase (TcYRS) _High Tyrosine SOP. Also: in the data most compounds retested in dose-response had high values. Type of assay: functional. The conditions noted are these: 30 µM.

In assay [8] the target is T4, Tyrosyl-tRNA synthetase, putative (Trypanosoma cruzi (strain CL Brener)). In words: Trypanosoma cruzi tyrosyl tRNA synthetase (TcYRS) SOP. It counts as functional. The conditions noted are these: 30 µM.
Assay [9] addresses Chromo domain-containing protein 1 (Saccharomyces cerevisiae (strain ATCC 204508 / S288c) (Baker's yeast)) (UniProt P32657). In words: ScCHD-1 Enzyme Inhibition Assay. Also: in the data most compounds retested in dose-response had high values. It counts as functional. The conditions noted are these: 30 µM.

For some assays here: Entries with a potency or affinity are not part of this list.

Chromo domain-containing protein 1 (Saccharomyces cerevisiae (strain ATCC 204508 / S288c) (Baker's yeast)), sequence (P32657 whole entry, the tested form may be a part): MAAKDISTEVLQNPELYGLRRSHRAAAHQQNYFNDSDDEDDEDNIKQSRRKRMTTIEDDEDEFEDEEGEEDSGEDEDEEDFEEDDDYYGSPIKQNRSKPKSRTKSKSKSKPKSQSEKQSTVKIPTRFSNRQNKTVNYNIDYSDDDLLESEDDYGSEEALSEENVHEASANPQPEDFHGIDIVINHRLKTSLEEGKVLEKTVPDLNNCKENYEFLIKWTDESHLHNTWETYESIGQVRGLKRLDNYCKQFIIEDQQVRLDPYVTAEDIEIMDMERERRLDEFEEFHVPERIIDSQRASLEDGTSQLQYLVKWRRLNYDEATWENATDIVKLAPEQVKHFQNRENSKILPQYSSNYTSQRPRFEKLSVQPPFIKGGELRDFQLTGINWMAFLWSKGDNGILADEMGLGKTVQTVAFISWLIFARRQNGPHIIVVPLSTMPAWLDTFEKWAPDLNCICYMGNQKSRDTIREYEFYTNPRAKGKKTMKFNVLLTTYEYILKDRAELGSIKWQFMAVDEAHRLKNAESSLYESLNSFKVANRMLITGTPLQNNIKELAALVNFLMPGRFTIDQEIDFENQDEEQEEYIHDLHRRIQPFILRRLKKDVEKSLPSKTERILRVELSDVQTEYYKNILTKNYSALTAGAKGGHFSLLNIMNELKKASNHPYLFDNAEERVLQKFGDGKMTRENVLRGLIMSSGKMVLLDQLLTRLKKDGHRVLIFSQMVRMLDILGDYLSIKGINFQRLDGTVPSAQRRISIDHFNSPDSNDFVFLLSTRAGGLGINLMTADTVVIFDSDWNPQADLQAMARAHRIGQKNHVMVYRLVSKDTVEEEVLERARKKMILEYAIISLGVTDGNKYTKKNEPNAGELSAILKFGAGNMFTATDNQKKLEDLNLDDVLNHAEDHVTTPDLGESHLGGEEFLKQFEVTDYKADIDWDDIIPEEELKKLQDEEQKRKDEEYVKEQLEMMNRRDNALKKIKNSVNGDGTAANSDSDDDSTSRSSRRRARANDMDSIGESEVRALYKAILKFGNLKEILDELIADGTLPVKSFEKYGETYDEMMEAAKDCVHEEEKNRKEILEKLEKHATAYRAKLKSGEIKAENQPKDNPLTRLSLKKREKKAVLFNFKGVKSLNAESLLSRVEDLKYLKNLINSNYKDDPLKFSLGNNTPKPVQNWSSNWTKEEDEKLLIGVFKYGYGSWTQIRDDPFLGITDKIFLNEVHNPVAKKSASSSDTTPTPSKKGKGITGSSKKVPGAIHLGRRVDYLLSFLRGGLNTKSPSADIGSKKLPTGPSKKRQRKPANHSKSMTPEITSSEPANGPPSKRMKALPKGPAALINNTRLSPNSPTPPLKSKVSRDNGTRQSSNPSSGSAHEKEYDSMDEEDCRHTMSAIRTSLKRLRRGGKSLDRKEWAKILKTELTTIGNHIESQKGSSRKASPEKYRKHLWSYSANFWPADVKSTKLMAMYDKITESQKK
Protein translocase subunit SecA (Escherichia coli (strain K12)), sequence (P10408 whole entry): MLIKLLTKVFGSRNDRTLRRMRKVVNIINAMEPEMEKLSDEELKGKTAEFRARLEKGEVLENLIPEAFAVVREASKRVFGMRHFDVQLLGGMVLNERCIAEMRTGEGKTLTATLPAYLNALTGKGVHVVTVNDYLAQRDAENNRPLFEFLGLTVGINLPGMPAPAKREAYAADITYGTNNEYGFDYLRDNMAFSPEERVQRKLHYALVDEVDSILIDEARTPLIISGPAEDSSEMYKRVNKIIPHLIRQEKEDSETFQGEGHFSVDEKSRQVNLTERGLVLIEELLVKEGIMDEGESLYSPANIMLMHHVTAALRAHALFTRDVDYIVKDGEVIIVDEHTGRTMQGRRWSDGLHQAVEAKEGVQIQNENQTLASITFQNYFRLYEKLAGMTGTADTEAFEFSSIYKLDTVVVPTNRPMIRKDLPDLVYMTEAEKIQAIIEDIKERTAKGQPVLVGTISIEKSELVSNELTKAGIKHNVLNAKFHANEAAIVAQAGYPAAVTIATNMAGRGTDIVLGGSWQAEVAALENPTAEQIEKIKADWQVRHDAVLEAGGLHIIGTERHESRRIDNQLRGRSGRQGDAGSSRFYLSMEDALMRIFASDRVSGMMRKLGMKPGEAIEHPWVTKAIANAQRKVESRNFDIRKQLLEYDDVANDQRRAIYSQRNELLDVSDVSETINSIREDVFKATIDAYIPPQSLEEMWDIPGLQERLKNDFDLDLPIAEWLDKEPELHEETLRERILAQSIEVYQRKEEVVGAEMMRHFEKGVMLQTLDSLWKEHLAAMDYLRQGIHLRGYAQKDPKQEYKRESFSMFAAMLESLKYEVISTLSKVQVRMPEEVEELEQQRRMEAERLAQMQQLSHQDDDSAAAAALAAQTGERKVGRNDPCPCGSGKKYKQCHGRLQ

For `CN1CCOC(CNCc2coc(-c3cccs3)n2)C1` (stereo not given), the Percent Effect in [1] is -2.66%; in assay [2], 22.8%; in assay [3], -18.2%; in assay [4], -13.1%; in the assay with Trypanosoma cruzi, 5.38%; in assay [5] it was 3.42%. The Percent Effect in assay [6] is 8.27%; in the assay filed under Homo sapiens it was 12.8%; in assay [7], 8.37%; in assay [8] it was 21.5%; in [9], -14.2%.

As to `CNC(=O)c1cccc(C2CNCCN2C(C)=O)c1` (stereo not given), the Percent Effect in [1] is 0.479%; in assay [2] it was 14.9%; in [3], 9.34%; in assay [4], -6.16%; in the assay on Trypanosoma cruzi, -4.15%; in assay [5] it was -0.232%. The Percent Effect in [6] was 10.6%; in the assay filed under Homo sapiens it was 19.3%; in assay [7], 2.15%; in assay [8] it was 3.9%; in assay [9] it was -8.27%.

As to `CN(C)CC(=O)N1Cc2nc(C(=O)NCc3ccncc3)oc2C1`, the Percent Effect in assay [1] was -0.101%; in [2], 13.3%; in assay [3], -4.75%; in [4], 4%; in the assay with Trypanosoma cruzi, 3.86%; in assay [5], -49.3%. The Percent Effect in [6] was 14.4%; in the assay filed under Homo sapiens, -9.53%; in assay [7], 0%; in [8] it was 20%; in assay [9], -6.75%.

Consider `CC(=O)N1CCCN(Cc2csc(-c3ncccn3)n2)CC1`, for which the Percent Effect in assay [1] is -0.976%; in assay [2], 13.2%; in assay [3], -3.37%; in [4] it was -1%; with Trypanosoma cruzi, -3.02%; in assay [5], 3.55%. In addition, the Percent Effect is 20.4% in [6]; 12% in the assay filed under Homo sapiens; 6.38% in assay [7]; 18.2% in [8]; -3.23% in [9].

On to `O=C(C1CCOCC1)N1C[C@@H]2C[C@@H](c3nc(C4CC4)cs3)O[C@@H]2C1`, for which the Percent Effect was 0.171% in assay [1]; 16.4% in assay [2]; -11.2% in assay [3]; 8.5% in assay [4]; 3.57% with Trypanosoma cruzi; -11.6% in assay [5]. The Percent Effect in [6] was 13.8%; in the assay filed under Homo sapiens it was 1.09%; in assay [7] it was 11.5%; in assay [8], 21%; in assay [9], 0.447%.

With `Cc1ccc(S(=O)(=O)N2C[C@@H]3C[C@@H](NC(=O)C(C)(C)C)[C@@H]3C2)cc1`, the Percent Effect in [1] was -5.99%; in [2] it was 14.9%; in assay [3], 5.25%; in assay [4] it was 4.69%; with Trypanosoma cruzi, 2.77%; in [5], -3.48%. Further, the Percent Effect is 12.3% in [6]; 2.6% in the assay listed under Homo sapiens; 3.23% in [7]; 9.09% in assay [8]; -22.4% in [9].

Consider `CCc1ccc(C(=O)N2CCCC(n3cncn3)C2)o1` (stereo not given), for which the Percent Effect in assay [1] was -10.1%; in assay [2], -4.17%; in assay [3] it was -1.09%; in assay [4], -2.11%; with Trypanosoma cruzi it was -2.82%; in assay [5], -2.21%. Besides, the Percent Effect was 7.37% in [6]; 4.2% in the assay filed under Homo sapiens; 3.16% in [7]; -2.56% in assay [8]; 3.19% in [9].

Turning to `CN(Cc1ccccn1)C1COC2(CCN(Cc3cccnc3)CC2)C1` (stereo not given), the Percent Effect in [1] is -2.78%; in assay [2], 16%; in assay [3], -2.32%; in [4], -9.58%; in the assay with Trypanosoma cruzi it was 4.72%; in [5] it was 49.2%. The Percent Effect in assay [6] is 12.1%; in the assay listed under Homo sapiens it was 17.1%; in assay [7], 5.32%; in assay [8], 16.7%; in [9] it was -7.71%.

Turning to `CCC1CN(CCC(=O)N(C)C)CCN1CCOC` (stereo not given), the Percent Effect was -1.46% in [1]; 16.2% in [2]; -11.9% in [3]; 3.32% in assay [4]; 2.74% with Trypanosoma cruzi; -0.401% in assay [5]. The Percent Effect is 5.04% in assay [6]; -13.9% in the assay listed under Homo sapiens; 8.37% in assay [7]; 25.9% in assay [8]; -3.8% in assay [9].

On to `Cc1nnc(CN2CCN(CCOc3ccccc3C#N)CC2)n1C`, for which the Percent Effect in [1] is -5%; in assay [2], 13.2%; in assay [3], -7.44%; in assay [4] it was 8.94%; in the assay on Trypanosoma cruzi, 5.7%; in assay [5], 1.44%. Further, the Percent Effect was 7.87% in assay [6]; 5.78% in the assay filed under Homo sapiens; 3.45% in [7]; 16.1% in assay [8]; -3.26% in [9].

The values above are taken from ChEMBL document CHEMBL3988442, “University of Dundee, Small-Polar-MMV Screening Library” (2021).
